According to PubChem BioAssay:
“And” between values parts separate entries of the source, which are not always exact repeats. Equal entries are not always repeated. The source made the active and inactive calls.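 The calls were made as follows, unless noted: active = compounds whose cell count with miR-34 switched on is under 0.7 times the count with it off; inactive = the rest.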

Assays:
[1] = viability loss with induced miR-34 in A549 – imaging, A549 dox-inducible miR-34, nuclei and caspase counts, primary screen (AID 1347080); details: A549 miR-34 inducible, Hoechst nuclei count, 48 h; also: test concentration not given here
[2] = MELAS cybrid and Rieske KO viability enhancers – cell-based, MELAS cybrids, Rieske KO mouse fibroblasts, CellTiter-Glo, primary screen (AID 1508586;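 active = mean z-score across replicates of 1.96 or higher in either the MELAS or the Rieske mutant cell line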;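 also: test concentration not given here; z relative to plate mean and SD of compound and empty wells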); details: low glucose
[3] = galactose survival enhancers in mitochondrial complex I cybrids – cell-based, galactose medium, ATP luminescence, primary screen (AID 1645843;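 active = z-score of at least 1.8 in each of two replicates, scored against plate mean and spread of sample wells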;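 also: positive z means more ATP and so rescue of galactose-driven cybrid death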); details: complex I mutant cybrid cells, 72 h, stronger effect = higher value
[4] = stronger effect = lower value, cell number ratio, induced over uninduced
[5] = measured here: relative caspase fold change +Dox/-Dox
[6] = measured here: total cells with miR-34 induction, stronger effect = lower value
[7] = measured here: total cells without miR-34 induction
[8] = MELAS cybrid survival, CellTiter-Glo 48 h, stronger effect = higher value
[9] = Rieske KO mouse fibroblast survival, CellTiter-Glo 72 h

SMILES	fold change [1, 4]	fold change [1, 5]	cell count [1, 6]	cell count [1, 7]	z-score [2, 8]	z-score [2, 9]	z-score [3]
NCC1OC(OC2C(CO)OC(OC3C(O)C(N)CC(N)C3OC3OC(CO)C(O)C(O)C3N)C2O)C(N)C(O)C1O (centres undefined)	0.908 (inactive)	0.282	9400	10400	0.577 (inactive)	-0.435	0.725 (inactive)
Cn1nc(C(C)(C)C)cc1NC(=O)Cn1cc(-c2ccccc2N)cn1	0.913 (inactive)	1.7	8250	9040	0.154 (inactive)	-0.442	-0.46 (inactive)
CCN(CC)C(=O)[C@]1(c2ccccc2)CC1CN (some centres undefined)	0.994 (inactive) and 0.915 (inactive)	2.55 and 0.784	10600 and 8120	10700 and 8880	-0.247 (inactive)	-0.165	0.315 (inactive)
COc1ccccc1-c1cnn(CC(=O)Nc2cc(C)nn2C)c1	0.86 (inactive)	2.23	7820	9090	0.116 (inactive)	-1.22	-0.56 (inactive)
OC1(CNc2ncnc3nc[nH]c23)C2CC3CC(C2)CC1C3 (centres undefined)	0.887 (inactive)	0.873	8560	9650	-0.357 (inactive)	-0.0569	-0.575 (inactive)
Cc1ccc(-n2cc(-c3nc4c(cnn4Cc4cccnc4)[nH]3)cn2)cc1	0.858 (inactive)	2.02	7150	8340	0.697 (inactive)	0.0385	-0.445 (inactive)
CCCn1ncc(NC(=O)Cn2cc(C)c(-c3cccc(Cl)c3)n2)n1	0.851 (inactive)	1.04	7170	8420	-0.0413 (inactive)	-0.435	1.05 (inactive)
O=C(Nc1n[nH]c(-c2ccco2)n1)N1CCc2ccccc2C1	0.896 (inactive)	0.879	7540	8420	1.17	3.81	0.1 (inactive)
O=C(O)CNC(=O)c1cccc(O)c1	0.865 (inactive)	0.603	8440	9760	0.669 (inactive)	0.0478	0.945 (inactive)
Cc1ccc2c(-c3ncnc4scc(C)c34)cccc2n1	0.882 (inactive)	1.37	6650	7540	-0.275 (inactive)	-0.173	2.45 (inactive)
COCCn1cncc1CNc1nccc(-c2c(C)nn(C)c2C)n1	0.881 (inactive)	0.975	8090	9180	-0.172 (inactive)	-0.0475	-0.325 (inactive)
CC1OC(OCC2OC(Oc3c(-c4ccc(O)c(O)c4)oc4cc(O)cc(O)c4c3=O)C(O)C(O)C2O)C(O)C(O)C1O (centres undefined)	0.944 (inactive) and 0.91 (inactive)	1.42 and 0.851	10400 and 8400	11000 and 9230	-0.328 (inactive)	-0.0914	0.225 (inactive)
CN1CCN(Cc2ccc3sccc3c2)CC1CCO (centres undefined)	0.86 (inactive)	1.5	8240	9580	0.0101 (inactive)	-0.424	-0.48 (inactive)
CCN(CC)C(=O)c1c(NC(=O)c2cccs2)sc2c1CCCC2	1.02 (inactive)	0.802	1650	1620	0.194 (inactive)	0.0357	-0.49 (inactive)
CC(=O)c1sc(Nc2ccccc2)nc1C	0.911 (inactive)	0.648	8310	9120	3.09 (active)	-0.213	0.63 (inactive)
COc1ccc2c(C(=O)N(C)C3CCN(C)C3)cc(-c3cnn(C)c3)nc2c1 (centres undefined)	0.88 (inactive)	1.02	8530	9700	-0.325 (inactive)	-0.194	-0.495 (inactive)
Cc1csc2ncnc(-c3cccc4cccnc34)c12	0.931 (inactive)	0.756	8530	9170	-0.57 (inactive)	-0.471	-0.505 (inactive)
CCOC(=O)C(CCc1ccccc1)NC(C)C(=O)N1C(C(=O)O)CC2CCCC21 (centres undefined)	0.892 (inactive) and 0.893 (inactive)	1.7 and 1.12	8500 and 7970	9530 and 8920	-0.00441 (inactive)	0.321	0.52 (inactive)
CCc1nc(NC(=O)N(C)CC2Cc3ccccc3O2)nn1C (centres undefined)	0.87 (inactive)	1.41	9140	10500	0.229 (inactive)	-0.335	-0.515 (inactive)
Cc1nn(C)cc1-c1ccnc(NCc2nc(Cc3ccccc3)no2)n1	0.883 (inactive)	1.22	8680	9840	-0.288 (inactive)	-0.167	-0.52 (inactive)
Cc1ccc(NC(=O)NCCSCc2ccc(CN(C)C)o2)cc1Cl	0.882 (inactive)	0.585	6630	7520	0.133 (inactive)	-0.401	-1.04 (inactive)
CCc1nc(NC(=O)NC(c2ccccc2)c2ccco2)nn1C (centres undefined)	0.878 (inactive)	0.916	8500	9680	-0.443 (inactive)	0.186	1.04 (inactive)
